Measurements: the supplement of paper PMC13380429

Tested on: Vero E6 infected with SARS-CoV-2
Assay: inhibition of SARS-CoV-2 cytopathic effect; higher = more antiviral protection, active = above 15
Conditions: 48 h

Measured: inhibition of SARS-CoV-2 cytopathic effect

Nc1nc2[nH]cc(CCc3ccc(C(=O)N[C@@H](CCC(=O)O)C(=O)O)cc3)c2c(=O)[nH]1 [pemetrexed]
inactive: 1 nM -1.03% | 8.33 nM 0.64% | 100 nM 1.39% | 833.33 nM -2.48% | 10000 nM -1.3%

CN1CCN(c2nc(C3=C(c4c[nH]c5ccccc45)C(=O)NC3=O)c3ccccc3n2)CC1 [sotrastaurin]
inactive: 1 nM 0.12% | 8.33 nM 1.74% | 100 nM -0.57% | 833.33 nM -1.82% | 10000 nM 4.89%

CO[C@H]1C[C@H](O[C@H]2CC[C@@]3(C)[C@H](CC[C@@H]4[C@@H]3CC[C@]3(C)[C@@H](C5=CC(=O)OC5)[C@@H](OC(C)=O)C[C@]43O)C2)O[C@@H](C)[C@@H]1O [oleandrin]
inactive: 1 nM -3.22% | 8.33 nM -5.79% | 100 nM -12.1% | 833.33 nM -12.2% | 10000 nM -9.58%

NCCCCN=C(N)N [agmatine]
inactive: 1 nM 2.36% | 8.33 nM 2.56% | 100 nM -1.24% | 833.33 nM -2.12% | 10000 nM -4.69%

O=C1O[C@H]([C@@H](O)CO)C(O)=C1O
inactive: 1 nM -3.29% | 8.33 nM -0.03% | 100 nM -1.22% | 833.33 nM -0.21% | 10000 nM -1.51%

Nc1ncnc2c1ncn2[C@H]1CC[C@@H](CO)O1 [dideoxyadenosine]
inactive: 1 nM 2.15% | 8.33 nM 2.41% | 100 nM 2.1% | 833.33 nM 1.23% | 10000 nM 4.14%

C#C[C@]1(O)CC[C@H]2[C@@H]3CCC4=CC(=O)CC[C@@H]4[C@H]3CC[C@@]21CC [norgestrel]
inactive: 1 nM -2% | 8.33 nM -0.115% | 100 nM 2.25% | 833.33 nM -0.065% | 10000 nM 0.025%
